Experimental findings from PubChem BioAssay are described below.

In one assay the target is Albumin (Bos taurus) (UniProt P02769). The experiment in a line: bovine serum albumin binders on microarray, profiling panel, artefact control for SMM control protein annotation, biochemical, small-molecule microarray, Alexa647 label, 635/667 nm fluorescence (AID 1118).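 Note: score merges 667 nm emission intensity and signal-to-noise per printed compound spot.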 The conditions noted are these: BSA-A647 binding, fluorescence 635 nm, higher = more signal.
Assay [1] can be described thus: small-molecule microarray binders of probe aXIP, primary screen, biochemical, NeuroSMM set, 635/667 nm fluorescence (AID 1119).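 Note: probe is the protein aXip251-270 applied at 1 µg/mL to compound-printed slides; binding of probe to printed compounds measured as 667 nm fluorescence plus signal to noise.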 The conditions noted are these: higher = more signal, called active from +8 up or from −8 down.
Assay [2] is described as follows: small-molecule binders of probe aNOTCH3, primary screen, biochemical, small-molecule microarray, 635/667 nm fluorescence (AID 1120).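 Note: probe is a biotin-tagged antibody raised against NOTCH3 rather than NOTCH3 protein; score merges spot fluorescence near 667 nm with spot signal to noise.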 The following applies: higher = more signal.
Assay [3] in a line: small-molecule binders of probe aNOTCH2, primary screen, biochemical, small-molecule microarray, 635/667 nm fluorescence (AID 1121).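 Note: score merges feature fluorescence read at 667 nm with its signal to noise.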 The following applies: higher = more signal.
In assay [4] the target is Carbonic anhydrase 2 (Homo sapiens) (UniProt P00918). The experiment in a line: CAII small-molecule binders, profiling panel, biochemical, small-molecule microarray, Alexa647-labelled CAII (AID 1122). The conditions noted are these: CAII-A647 binding fluorescence, higher = more signal.
The nature of assay [5]: COS7 lysate on small-molecule microarray, probe aHis, 635 nm (AID 1123).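 Note: z-score combines 667nm fluorescence intensity with signal-to-noise per printed compound spot.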 The conditions noted are these: COS7 cell lysate, fluorescence, higher = more signal.
Assay [6] in a line: compound binding in COS7 lysate, probe aLAP1, primary screen, cell lysate, small-molecule microarray (AID 1124).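 Note: lysate comes from COS7 cells expressing LAP1 and is applied at 0.3 µg/mL; score merges spot fluorescence near 667 nm with signal-to-noise over triplicate slides.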 The following applies: probe aLAP1, fluorescence, higher = more signal.
Another assay concerns Sam68 (KHDRBS1). As to the kind of experiment: Sam68 small-molecule binders, primary screen, biochemical, small-molecule microarray, 635 nm fluorescence (AID 1125).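 Note: score merges 667 nm channel intensity with signal to noise over triplicate slides.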 The conditions noted are these: small-molecule microarray binding, higher = more signal.
Assay [7] deals with Chordin-like protein 2 (CHRDL2). The experiment in a line: CHRDL2 small-molecule binders, primary screen, biochemical, small-molecule microarray, 635 nm fluorescence (AID 1126).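 Note: printed compound slides probed with Chrdl2 protein at 4 µg/mL for 1 h at 4 C; score merges 667 nm emission intensity with signal to noise over three replicate slides.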 The following applies: small-molecule microarray binding, fluorescence 635 nm; higher = more signal.
For assay [8], the target named is Concanavalin-A (Canavalia ensiformis) (UniProt P02866). The experiment in a line: ConA small-molecule binders, primary screen, artefact control for SMM control protein annotation, biochemical, small-molecule microarray, Alexa647 label, 635 nm (AID 1127).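 Note: z combines 667 nm emission intensity with signal-to-noise across three replicate slides.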 The conditions noted are these: ConA-A647 binding fluorescence, higher = more signal.
Assay [9] in a line: anti-His antibody binders, primary screen, artefact control for SMM control protein annotation, biochemical, small-molecule microarray, 635 nm fluorescence (AID 1128).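 Note: score merges feature fluorescence with signal-to-noise for each printed compound spot.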 The following applies: anti-His Alexa647 antibody binding, higher = more signal.
Assay [10] concerns Human papillomavirus type 1a E7 protein (residues 1-88). As to the kind of experiment: HPV1a E7 small-molecule binders, primary screen, biochemical, small-molecule microarray, residues 1-88, 635 nm (AID 1129). The conditions noted are these: small-molecule microarray binding, fluorescence 635 nm; higher = more signal.
For assay [11], the target named is Focal adhesion kinase 1 (Homo sapiens) (UniProt Q05397). As to the kind of experiment: small-molecule microarray binders of FAK, primary screen, biochemical, 635/667 nm fluorescence, BSA, DTT (AID 1130).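 Note: composite of spot emission at 667 nm and signal to noise over triplicate slides.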 The following applies: PTK2 binding, 635 nm fluorescence, higher = more signal.
In assay [12] the test system is Fibrinogen (Alexa647-labelled). The experiment in a line: fibrinogen binders on compound microarrays, profiling panel, artefact control for SMM control-protein annotation, biochemical, small-molecule microarray, 635/667 nm fluorescence (AID 1131).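 Note: z-score merges 667 nm fluorescence with per-spot signal-to-noise over triplicate slides.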 The conditions noted are these: fibrinogen-A647 binding fluorescence, higher = more signal.
In assay [13] the target is Follistatin (Homo sapiens) (UniProt P19883). The experiment in a line: follistatin binders on small-molecule microarrays, primary screen, biochemical, small-molecule microarray, 635/667 nm fluorescence (AID 1132). The conditions noted are these: FST binding, 635 nm fluorescence, higher = more signal.
The target of assay [14] is Fibroblast growth factor 2 (Homo sapiens) (UniProt P09038). As to the kind of experiment: FGF2 binders on small-molecule microarrays, primary screen, biochemical, small-molecule microarray, 635/667 nm fluorescence (AID 1133). The conditions noted are these: small-molecule microarray binding, FGF2, fluorescence 635/667; higher = more signal.
A short description of assay [15]: mitochondrial membrane potential change in A549 cells, profiling panel, cell-based, JC-1 fluorescence, basal, 24 h, 100 nL (AID 1138).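 Note: A549 lung adenocarcinoma cells under basal conditions with no added stimulus; test concentration not given here.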 The following applies: higher = more signal.
The next assay has as its system Lefty1. The experiment in a line: Lefty1 binders on small-molecule microarrays, primary screen, biochemical, small-molecule microarray, 635/667 nm fluorescence (AID 1139). The following applies: small-molecule microarray binding, fluorescence 635/667; higher = more signal.
For assay [16], the system named is wheat germ agglutinin (Triticum aestivum), Alexa647-labelled. As to the kind of experiment: wheat germ agglutinin binders on compound microarrays, profiling panel, artefact control for SMM control-protein annotation, biochemical, small-molecule microarray, 635/667 nm fluorescence (AID 1140).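 Note: score merges 667 nm feature emission with signal to noise over triplicate slides.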 The following applies: WGA-A647 binding, 635 nm fluorescence, higher = more signal.

Assay [17] deals with Luciferin 4-monooxygenase (Photinus pyralis) (UniProt P08659). The experiment in a line: firefly luciferase enzyme inhibitors, primary screen, biochemical, luminescence, purified enzyme, 2006 set (AID 1141).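 Note: cell-free assay with purified firefly luciferase at 100 ng per well in PBS; test concentration not given here.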 The conditions noted are these: SteadyGlo luminescence, 30 min, higher = more signal, called active from +8 up or from −8 down.

The source made the active and inactive calls.

Sequence of Albumin (Bos taurus) (P02769 whole entry, looked up): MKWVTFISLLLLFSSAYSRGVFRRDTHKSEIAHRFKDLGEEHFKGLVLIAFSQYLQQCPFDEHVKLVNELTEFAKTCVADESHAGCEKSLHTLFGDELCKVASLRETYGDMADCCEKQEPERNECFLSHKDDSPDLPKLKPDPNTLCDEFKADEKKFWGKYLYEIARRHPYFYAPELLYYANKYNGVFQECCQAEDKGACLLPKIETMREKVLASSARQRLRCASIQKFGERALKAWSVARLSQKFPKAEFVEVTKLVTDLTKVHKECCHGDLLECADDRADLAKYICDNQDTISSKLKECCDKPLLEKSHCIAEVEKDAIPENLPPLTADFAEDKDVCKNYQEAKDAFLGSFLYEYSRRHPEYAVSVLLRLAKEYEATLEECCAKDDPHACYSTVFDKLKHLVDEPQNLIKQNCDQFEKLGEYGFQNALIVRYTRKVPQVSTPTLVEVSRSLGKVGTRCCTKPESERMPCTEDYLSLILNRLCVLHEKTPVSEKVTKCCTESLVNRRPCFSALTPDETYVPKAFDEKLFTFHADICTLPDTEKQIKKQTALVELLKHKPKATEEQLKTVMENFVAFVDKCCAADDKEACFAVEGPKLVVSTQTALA
Sequence of Fibroblast growth factor 2 (Homo sapiens) (P09038 whole entry, looked up): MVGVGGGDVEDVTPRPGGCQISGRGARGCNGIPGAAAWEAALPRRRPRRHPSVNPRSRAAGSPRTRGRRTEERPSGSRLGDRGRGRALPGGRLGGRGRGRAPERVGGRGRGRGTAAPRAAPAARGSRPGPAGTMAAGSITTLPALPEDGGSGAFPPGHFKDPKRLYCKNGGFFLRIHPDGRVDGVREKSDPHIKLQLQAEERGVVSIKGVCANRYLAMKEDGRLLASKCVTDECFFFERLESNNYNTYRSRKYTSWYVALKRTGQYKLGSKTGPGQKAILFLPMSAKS
Sequence of Follistatin (Homo sapiens) (P19883 whole entry, looked up): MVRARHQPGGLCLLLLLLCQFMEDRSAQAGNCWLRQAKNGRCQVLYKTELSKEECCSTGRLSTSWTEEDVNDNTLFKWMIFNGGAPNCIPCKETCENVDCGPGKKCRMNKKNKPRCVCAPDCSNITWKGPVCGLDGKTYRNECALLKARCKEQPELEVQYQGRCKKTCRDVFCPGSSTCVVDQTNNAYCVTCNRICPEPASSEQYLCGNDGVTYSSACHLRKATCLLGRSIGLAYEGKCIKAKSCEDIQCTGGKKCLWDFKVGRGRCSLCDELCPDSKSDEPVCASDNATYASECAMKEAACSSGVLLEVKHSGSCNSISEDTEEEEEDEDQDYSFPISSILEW
Sequence of Concanavalin-A (Canavalia ensiformis) (P02866 whole entry, looked up): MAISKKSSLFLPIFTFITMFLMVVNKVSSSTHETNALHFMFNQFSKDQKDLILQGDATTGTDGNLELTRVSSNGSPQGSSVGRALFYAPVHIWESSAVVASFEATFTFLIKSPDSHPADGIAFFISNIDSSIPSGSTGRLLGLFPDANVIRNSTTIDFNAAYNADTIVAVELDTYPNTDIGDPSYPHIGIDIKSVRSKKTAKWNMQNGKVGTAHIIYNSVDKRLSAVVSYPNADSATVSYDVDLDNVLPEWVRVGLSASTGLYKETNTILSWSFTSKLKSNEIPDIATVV
Sequence of Focal adhesion kinase 1 (Homo sapiens) (Q05397 whole entry, looked up): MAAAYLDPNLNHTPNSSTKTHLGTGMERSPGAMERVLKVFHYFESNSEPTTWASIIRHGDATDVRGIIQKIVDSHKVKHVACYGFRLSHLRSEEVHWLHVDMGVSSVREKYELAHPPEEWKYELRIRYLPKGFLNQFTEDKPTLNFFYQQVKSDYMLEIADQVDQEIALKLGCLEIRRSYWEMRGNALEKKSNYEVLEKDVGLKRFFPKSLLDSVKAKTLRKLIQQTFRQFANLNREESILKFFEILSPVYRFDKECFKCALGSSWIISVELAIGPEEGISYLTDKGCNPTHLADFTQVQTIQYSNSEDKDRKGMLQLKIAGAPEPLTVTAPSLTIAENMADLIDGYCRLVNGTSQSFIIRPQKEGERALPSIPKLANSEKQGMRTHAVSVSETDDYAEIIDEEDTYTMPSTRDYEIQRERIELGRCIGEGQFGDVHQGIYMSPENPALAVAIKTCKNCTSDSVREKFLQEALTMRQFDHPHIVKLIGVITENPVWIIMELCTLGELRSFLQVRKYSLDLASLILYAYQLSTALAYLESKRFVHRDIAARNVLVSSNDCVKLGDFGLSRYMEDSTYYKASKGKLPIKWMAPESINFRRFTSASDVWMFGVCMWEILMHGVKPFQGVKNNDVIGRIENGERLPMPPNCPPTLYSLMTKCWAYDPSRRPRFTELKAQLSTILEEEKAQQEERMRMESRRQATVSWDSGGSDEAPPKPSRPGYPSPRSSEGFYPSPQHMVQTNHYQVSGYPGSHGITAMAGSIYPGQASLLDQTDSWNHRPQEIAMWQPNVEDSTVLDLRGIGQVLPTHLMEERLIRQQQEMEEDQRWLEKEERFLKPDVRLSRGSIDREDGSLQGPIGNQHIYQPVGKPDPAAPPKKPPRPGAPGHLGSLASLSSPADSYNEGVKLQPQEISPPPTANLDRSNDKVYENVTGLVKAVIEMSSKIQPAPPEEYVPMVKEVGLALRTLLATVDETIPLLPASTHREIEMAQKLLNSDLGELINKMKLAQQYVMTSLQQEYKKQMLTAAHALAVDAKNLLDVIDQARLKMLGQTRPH
Sequence of Luciferin 4-monooxygenase (Photinus pyralis) (P08659 whole entry, looked up): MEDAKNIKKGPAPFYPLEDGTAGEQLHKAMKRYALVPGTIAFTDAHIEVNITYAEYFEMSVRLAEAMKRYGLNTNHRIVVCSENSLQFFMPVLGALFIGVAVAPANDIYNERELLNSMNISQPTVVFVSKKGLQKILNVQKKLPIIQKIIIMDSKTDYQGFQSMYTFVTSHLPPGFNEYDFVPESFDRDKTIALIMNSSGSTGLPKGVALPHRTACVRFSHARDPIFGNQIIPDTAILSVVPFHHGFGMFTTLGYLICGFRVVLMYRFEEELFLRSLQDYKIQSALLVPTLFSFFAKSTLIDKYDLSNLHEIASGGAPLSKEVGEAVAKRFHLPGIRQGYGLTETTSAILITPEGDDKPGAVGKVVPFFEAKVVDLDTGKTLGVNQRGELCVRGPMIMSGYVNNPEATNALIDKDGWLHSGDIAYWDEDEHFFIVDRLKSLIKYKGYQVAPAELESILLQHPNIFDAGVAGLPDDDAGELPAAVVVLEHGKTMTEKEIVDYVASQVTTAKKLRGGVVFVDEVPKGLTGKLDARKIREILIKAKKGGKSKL

On to `CON=C(C)CCN1CCCc2nc(C)c(C)cc21`, for which the composite z-score with Albumin (Bos taurus) was -0.353; in assay [2] it was 0.0496; in assay [3], -0.0769; in [4] it was 0.438; in [5], 1.42; in assay [6] it was 0.234. Besides, the composite z-score with Sam68 (KHDRBS1) was 1.1; in assay [7] it was 0.637; in [8], 0.374; in assay [9], 1.15; in [10], 0.476; in assay [11] it was -0.0211. Besides, the composite z-score amounted to 0.613 in assay [12]; 0.632 in assay [13]; 0.653 in [14]; 1.05 in the assay with Lefty1; 0.201 in assay [16]. The composite Z-score in [1] is 0.599 (inactive). Moreover, the values for the z-score in assay [15] and in assay [17] were 1.45 and 0.267 (inactive), respectively.

As to `Cc1cc(C)c(-c2cc([C@H](C)ON=C[C@@H](C)[C@H](OCc3ccccc3)C(C)C)on2)c(C)c1`, the composite z-score with Albumin (Bos taurus) is -0.365; in assay [2], -0.061; in assay [3], -0.185; in [4] it was -0.206; in assay [5] it was -0.244; in assay [6], -0.637. For the same compound, the composite z-score in the assay on Sam68 (KHDRBS1) was -0.686; in assay [7], -0.11; in [8], -0.412; in [9], -0.781; in assay [10], -1.04; in assay [11] it was 0.0063. Besides, the composite z-score in assay [12] was -1.82; in [13] it was -0.158; in [14], 0.133; in the assay with Lefty1, 0.116; in assay [16], 0.528. Also, the composite Z-score in [1] was 0.687 (inactive). Besides, the z-score is 1.18 in [15] and 0.82 (inactive) in [17].

Consider `C#CCCCON=C1[C@H]2CCn3c(=O)n(Cc4cc5c(cc4Cl)OCO5)c(=O)n3[C@H]2[C@H](O)[C@@H]2O[C@H]12`, for which the composite z-score was -0.252 with Albumin (Bos taurus); -0.0178 in assay [2]; -0.106 in assay [3]; -0.0303 in assay [4]; -0.138 in assay [5]; -0.122 in assay [6]. The composite z-score in the assay on Sam68 (KHDRBS1) was 0.431; in assay [7], 0.424; in [8], 0.656; in [9], 0.229; in assay [10], 0.522; in assay [11] it was -0.383. Further, the composite z-score in assay [12] was 0.0676; in assay [13], 0.751; in [14], 0.486; in the assay on Lefty1, 0.748; in [16], -0.232. Further, the composite Z-score in assay [1] was -0.141 (inactive). Also, the figures for the z-score in assay [15] and in assay [17] were 0.146 and 0.303 (inactive), respectively.

For the compound `CO[C@H]1COC(=O)[C@H](C)COC(=O)[C@H](C)NC(=O)CC=C[C@H]1C`, the composite z-score with Albumin (Bos taurus) is -0.642; in [2], -0.131; in assay [3] it was -0.0051; in assay [4], 0.0006; in [5] it was -0.429; in assay [6], 0.352. Moreover, the composite z-score was 1.04 with Sam68 (KHDRBS1); 1.44 in assay [7]; -0.581 in assay [8]; 0.0849 in assay [9]; -0.375 in [10]; -0.315 in assay [11]. Moreover, the composite z-score was -1.01 in [12]; 1.41 in assay [13]; 1.43 in [14]; 1.36 in the assay on Lefty1; -0.729 in [16]. Also, in assay [1], the composite Z-score was 1.19 (inactive). The z-score in assay [15] is 0.763; in assay [17] it was -0.403 (inactive).

With `CC(C)=NO[C@H](C)c1cn([C@@H]2COC[C@H]2O)nn1`, the composite z-score with Albumin (Bos taurus) is 0.392; in assay [2], 0.0694; in assay [3], -0.147; in assay [4], 0.0793; in [5], 0.0027; in assay [6], 0.191. Besides, the composite z-score is 0.317 in the assay with Sam68 (KHDRBS1); 0.655 in assay [7]; 0.139 in assay [8]; 0.106 in assay [9]; 0.661 in assay [10]; 0.335 in assay [11]. Also, the composite z-score in assay [12] is 0.187; in assay [13], 0.349; in assay [14] it was 0.594; in the assay with Lefty1, 0.718; in assay [16], -0.038. Also, in assay [1], the composite Z-score is -0.679 (inactive). For the same compound, the figures for the z-score in assay [15] and in assay [17] were 0.027 and 0.0821 (inactive), respectively.

On to `COCC#Cc1ccc([C@@H]2N[C@H](C(=O)O)CC[C@H]2C)cc1`, for which the composite z-score is -0.202 in the assay with Albumin (Bos taurus); -0.0605 in assay [2]; -0.144 in assay [3]; -0.148 in [4]; -0.336 in assay [5]; -0.384 in assay [6]. The composite z-score with Sam68 (KHDRBS1) was -0.377; in assay [7] it was 0.305; in [8], -0.691; in assay [9], -1.01; in assay [10], 0.307; in assay [11], 0.547. For the same compound, the composite z-score in assay [12] was -0.426; in assay [13], 0.273; in assay [14], -0.0471; in the assay with Lefty1, 0.0859; in assay [16], -0.389. Further, in [1], the composite Z-score was -0.165 (inactive). For the same compound, the z-score in [15] was 2.23; in [17], -1.77 (inactive).

With `CO[C@@H]1COC(=O)[C@H](COCc2ccccc2)NC(=O)CC=C[C@@H](C)[C@H](OC)COC(=O)[C@@H](C)NC(=O)CC=C[C@H]1C`, the composite z-score with Albumin (Bos taurus) was -0.764; in assay [2], 0.127; in assay [3] it was -0.126; in assay [4], -0.557; in [5], -0.887; in assay [6] it was -0.184. The composite z-score in the assay on Sam68 (KHDRBS1) is 0.0125; in assay [7], 1.02; in assay [8] it was -3.28; in assay [9], -1.39; in [10] it was -1.64; in assay [11], -0.474. Besides, the composite z-score is -1.65 in assay [12]; 1.07 in assay [13]; 1.16 in assay [14]; 0.979 in the assay with Lefty1; -0.999 in assay [16]. Also, in assay [1], the composite Z-score was -0.0478 (inactive). For the same compound, the z-score was 1.27 in [15] and -0.963 (inactive) in assay [17].

For the compound `C=CC[C@@H]1C=CC(ON=C(C)C)[C@@H](CO)O1` (stereo not given in full), the composite z-score in the assay with Albumin (Bos taurus) was -0.282; in [2], -0.0288; in [3], -0.19; in [4] it was -0.341; in assay [5], -0.301; in [6], -0.178. Also, the composite z-score with Sam68 (KHDRBS1) was -1.11; in [7], -0.213; in [8], -0.0875; in assay [9] it was 3.16; in assay [10] it was -0.901; in [11], 0.0886. Further, the composite z-score in assay [12] is -0.445; in assay [13] it was -0.356; in [14] it was -0.458; with Lefty1, -0.0561; in [16], -0.0488. The composite Z-score in [1] is 0.112 (inactive). Further, the z-score in [15] was 0.178; in assay [17], -0.0424 (inactive).
